In all, about 1,700 compounds were measured (“T2 sensor activation Q score (MG/GFP ratio z-score vs DMSO controls)”: median about 0.3, highest 2% from about 1.9 on). The sample as a whole holds a higher share of the highest values than the screen did.
These molecules were tested on ppGalNAc-T2 sensor (assay: T2 sensor activation Q score (MG/GFP ratio z-score vs DMSO controls) (SD units); higher = more sensor activation (inhibition of ppGalNAc-T2 glycosylation)). Conditions: HEK293 sensor cells; 10 µM; 6 h.
Experimental: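 Cells were treated with compound at 10 uM for 6 h, then MG/GFP ratio was read by flow cytometry (10,000 cells per well, duplicate wells). Q = (R - R_neg)/SD_neg relative to DMSO vehicle controls; the signal rises when the glycosyltransferase is inhibited.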

Point of comparison: `Cc1ccc(S(=O)(=O)CCOC(=O)CNC(=O)OCc2ccccc2)cc1`, “T2 sensor activation Q score” value -0.1. Against it:
- c1coc(CNc2ncnc3[nH]ncc23)c1 — higher, 0.7
- O=C(O)/C=C/C(=O)N1Cc2cc3ccccc3nc2C1 — lower, -0.3
- CCCCN1C(=O)CC2CCOC21C (stereo not drawn) — lower, -0.45
- CN1C(=C=Cc2cc(I)c(O)c(I)c2)C(C)(C)c2ccccc21 — higher, 3.65
- Cc1nnc(-n2cccc2)s1 — higher, 1.4
- Clc1ccc(Oc2nc3c(Cl)cccc3s2)cc1Cl — higher, 0.85
- Nc1n[nH]c(CO)n1 — higher, 1.95
- Nc1n[nH]c(-c2ccccc2)n1 — higher, 0.75
- C(COC1CC2CC1C1C2CC2OC21)OC1CC2CC1C1C2CC2OC21 (stereo not drawn) — higher, 0.15
- CC(C)C[C@H](NC(=O)[C@H](CCc1ccccc1)NC(=O)CN1CCOCC1)C(=O)N[C@@H](Cc1ccccc1)C(=O)N[C@@H](CC(C)C)C(=O)[C@@]1(C)CO1 — lower, -1.65
- O=C1c2cccc(Sc3ccccc3)c2C(=O)c2c(Sc3ccccc3)cccc21 — lower, -0.5
- S=c1nc[nH]c2c1ncn2C1CCCC1 — higher, 1.4
- COc1ccc2nc3cc(Cl)ccc3c(Nc3cc(C(C)C)c(O)cc3C)c2c1 — higher, 0.55
- N#Cc1nnn(-c2ccc(Cl)cc2)c1N — higher, 1
- CSC1=NC=C(C#N)C2=NC(c3ccc(Cl)cc3)NN12 (stereo not drawn) — higher, 2.45
- Cc1c(Cl)cccc1Nc1ncccc1C(=O)OCC(O)CO (stereo not drawn) — lower, -0.65
- CN(C)c1ccc(C(c2ccc(N(C)C)cc2)c2ccc([N+](=O)[O-])cc2)cc1 — higher, 0.55
- CCSc1nc(O)cc(=O)[nH]1 — lower, -0.9
- CC(=O)[C@H]1CC[C@H]2[C@@H]3CCC4=CC(=O)C=C[C@]4(C)[C@H]3C(=O)C[C@]12C — higher, 1.65
- CCOCc1cc(=O)[nH]c(SC)n1 — higher, -0.05
- Cc1ccc(S(=O)(=O)Oc2cc(N)c3c(n2)CCC3)cc1 — higher, 0.3
- O=C(Nc1ccc(Br)cc1)Nc1ccccc1Cl — lower, -0.9
- Clc1ccc(Nc2nnc(-c3ccc4c(c3)OCO4)o2)cc1 — lower, -0.7
- CCN1CCCC(Sc2nc3c([nH]2)c(=S)n(C)c(=O)n3C)C1 (stereo not drawn) — higher, 0.45
- O=C(O)c1cc(O)ccc1N=Nc1ccccc1 — higher, 1.55
- CCC(=Cc1ccc(CC)cn1)CC — higher, 1.85
- C(=C\c1ccccn1)/c1ccccn1 — higher, 2.1
- C(=C\CSc1ccccn1)/CSc1ccccn1 — lower, -0.6
- O=[N+]([O-])c1cccc(/C=C/c2ccccn2)c1 — lower, -1.2
- CC(=O)c1c(O)c(C)c(O)c2c1OC1=CC(=O)/C(=C(/C)N)C(=O)C12C (stereo not drawn) — lower, -1.2
- C/C=C1\NC(=O)[C@H]2CSSCC/C=C/[C@H](CC(=O)N[C@H](C(C)C)C(=O)N2)OC(=O)[C@H](C(C)C)NC1=O — higher, 3
- O=C(Nc1nc2ccccc2s1)Nc1ccc([N+](=O)[O-])cc1Cl — higher, 0.35
- CN(C)c1nc(Cl)nc2c1nc(Cl)n2C1CCCCO1 (stereo not drawn) — higher, 1.4
- O=C(/C=C/c1ccccc1)CC(c1ccccc1)N1CCOCC1 (stereo not drawn) — lower, -0.6
- C1COCCN1.O=C(O)C(C=C(Cl)Cl)N1CCOCC1 (stereo not drawn) — higher, 2.65
- CCCCCCCCC(=O)c1c(OC)oc(C=O)cc1=O — higher, 0.5
- C/C(=N/O)[C@H]1CC[C@H]2[C@@H]3CC[C@@H]4C/C(=N\O)CC[C@]4(C)[C@H]3[C@@](C)(O)C[C@]12C — higher, 0.5
- COC(=O)c1c(-c2ccccc2)[nH]c(-c2nccc3ccccc23)c1C(=O)OC — lower, -0.35
- COc1cc(NC(=O)CCl)ccc(=O)c1 — higher, 0.6
- Nc1o[nH]c(=O)c1C1CCCCC1 — lower, -0.8
- Cc1cc(-n2cnc3c(=O)[nH]cnc32)ccc1N — higher, 1.35
- CS/C(=C\c1ccc(C(=O)c2ccc(C)cc2)n1C)[S+](C)[O-] (stereo not drawn) — higher, 5.35
- CCOC(=O)Nc1ccc2nc(Sc3ccc(Cl)cc3)sc2c1 — higher, 0.35
- COC(=O)c1cc2c(n1S(=O)(=O)c1ccc(C)cc1)C(=O)C(=O)c1[nH]cc(C(=O)OCc3ccccc3)c1-2 — higher, 2
- NC(=O)NC(=O)c1nccnc1C(=O)O — lower, -0.2
- O=C(c1ccccc1)c1ccccc1C(=O)c1ccccc1 — higher, 0.65
- COC(=O)C[C@](O)(CCCC(C)(C)O)C(=O)O[C@@H]1C(OC)=C[C@]23CCCN2CCc2cc4c(cc2[C@H]13)OCO4 — higher, 4.5
- COc1c(O)ccc2c1CN1CCc3cc4c(cc3C1C2)OCO4 (stereo not drawn) — lower, -1.3
- C[C@]12CC[C@H](O)CC1=CC[C@@H]1[C@@H]2CC[C@]2(C)c3[nH]ncc3C[C@@H]12 — higher, 0.2
- COc1ccc(C(=S)N2CCN(c3ccccc3C)CC2)cc1 — lower, -0.85
- CCn1c(=O)n(C)c2c(=O)n(C)c(=O)n(C)c21 — lower, -1.1
- CCCc1nc2c([nH]1)c(=O)n(C)c(=O)n2C — higher, 1.8
- Cn1c(=O)c2[nH]c(N3CCCCC3)nc2n(C)c1=O — higher, 2.15
- Cn1c(=O)c2c(nc(N3CCCCC3)n2C)n(C)c1=O — lower, -0.7
- Cn1c(=O)c2c(nc(Cc3ccccc3)n2C)n(C)c1=O — higher, 1.35
- Cc1c2oc3c(C)ccc(C(=O)N[C@@H]4C(=O)N[C@H](C(C)C)C(=O)N5CCC[C@H]5C(=O)N(C)CC(=O)N(C)[C@@H](C(C)C)C(=O)O[C@@H]4C)c3nc-2c(C(=O)N[C@@H]2C(=O)N[C@H](C(C)C)C(=O)N3CCC[C@H]3C(=O)N(C)CC(=O)N(C)[C@@H](C(C)C)C(=O)O[C@@H]2C)c(N)c1=O — lower, -1.15
- Cc1cc2cc3c(=O)[nH]c(=O)[nH]c3nc2cc1C — lower, -0.35
- N#CC1C(=O)NC(=O)C(C#N)C12CCCC(C(F)(F)F)C2 (stereo not drawn) — higher, 0.45
- CN(C)C=Nc1ccc(Cl)c(Cl)c1 — lower, -1.85
- C1C2CC3C1C3/C2=N\N=C1/C2CC3C(C2)C13 — higher, 0.3
- Nc1ccc(SCc2nc3cccc4c3n2CCC4)cc1 — higher, 0.35
- Cn1c2c(sc1=O)CCC2 — lower, -0.4
- C#CCSc1n[nH]c(-c2ccco2)n1 — higher, 1.7
- COc1ccccc1NC(=O)Oc1cccc(OC(=O)c2ccccc2)c1 — higher, 0.2
- COc1ccc(Cc2nnc(SC)n2-c2ccc(F)cc2)cc1OC — higher, 0.45
- O=C1c2ccccc2C(=Cc2cccnc2)c2ccccc21 — higher, 0.2
- Cc1ccc(NC(=O)NNC(=O)CSC2CCc3ccccc32)c(C)c1 (stereo not drawn) — lower, -1.2
- O=C(Nc1ccsn1)c1ccc(Cl)cc1Cl — higher, 1.25
- Nc1ccn(C2OC(CCl)C(O)C2O)c(=O)n1 (stereo not drawn) — lower, -0.65
- Cn1ncc2c(Nc3ccc([N+](=O)[O-])cc3)nc(Cl)nc21 — lower, -0.5
- CC1=NCC(C)c2ccccc21 (stereo not drawn) — higher, 3.25
- COc1ccc(-c2cc(-c3ccccc3)c(-c3ccccc3)nn2)cc1 — lower, -0.95
- CCOC(=O)Nc1ccc2nc(N3CCCCCC3)sc2c1 — higher, 0.95
- O=C(C=Cc1ccc(O)c(O)c1)c1ccccc1O — lower, -0.4
- Cc1nc(SCC(=O)O)n[nH]1 — lower, -1.55
- CCOC(=O)N1CCN(Cc2c(O)ccc3ccccc23)CC1 — higher, -0.05
- CCOc1ccc(/C=C2\CCc3ccccc3C2=O)cc1 — higher, 0.5
- CCOC(=O)N1C/C(=C\c2ccccc2)C(=O)/C(=C/c2ccccc2)C1 — higher, 2.95
- CC(=O)NC1=C/C(=C\[N+](=O)[O-])C=C1O — lower, -0.65
- COc1cc2c(cc1OC)C(=O)Cc1ccc3c(c1CN(C)CC2)OCO3 — higher, 1.1
- CCN1CCCCC(=NO)C(=NO)CCCC1 — higher, 1.05
- COc1ccc(OC(=O)Nc2ccc([N+](=O)[O-])cc2OC)cc1 — higher, 0.95
- O=C1C2C3C=CC(O3)C2C(=O)N1Nc1ccccc1 (stereo not drawn) — higher, 0.25
- C(=N\Nc1nnn(Cc2ccccc2)n1)/c1ccccc1 — higher, 0.5
- Nc1ccc(-c2nc3nc(N)nc(N)c3nc2-c2ccc(N)cc2)cc1 — higher, 4.95
- CCN(CC)CCNc1c(C)cc(CO)c(Cl)c1C — higher, 0.25
- C#CC(C)OCC1CNC(=S)O1 (stereo not drawn) — lower, -1.4
- CN(C)c1ccc(/C=N\NC(=O)c2cnc3ccccc3c2)cc1 — lower, -0.3
- NS(=O)(=O)c1cc2c(cc1Cl)NC(CC1CCCC1)NS2(=O)=O (stereo not drawn) — higher, 0.8
- S=c1cn[nH]c2ccccc12 — higher, 0.55
- S=c1[nH]c2ccccc2n2cccc12 — higher, 1.1
- S=c1[nH]c2ccccc2c2ccccc12 — higher, 1.95
- O=C(c1ccccc1)c1ccc(-c2ccc(O)cc2)cc1 — higher, 1.55
- CSC(=O)NC(=O)NC(=O)c1ccc([N+](=O)[O-])cc1 — higher, 1.05
- O=C(c1ccccc1)c1ccc(Sc2ccc([N+](=O)[O-])cc2)cc1 — higher, 7.7
- CCN(CC)CCN1c2ccccc2Sc2ccc3ccccc3c21 — lower, -0.8
- OC(c1cc(-c2ccc(C(F)(F)F)cc2)nc(C(F)(F)F)c1)C1CCCCN1 (stereo not drawn) — higher, 0.5
- CCCCSc1ncnc2[nH]ncc12 — higher, 0.45
- O=[N+]([O-])c1ccc2c3ccccc3[s+]([O-])c2c1 (stereo not drawn) — higher, 0.25
- CC(C)NCC1CCc2cc(CO)c([N+](=O)[O-])cc2N1 (stereo not drawn) — lower, -0.55
- Cc1ccc(Cl)cc1NC(=O)c1cc2ccccc2cc1O — lower, -0.35
- CCOC(=O)Cc1cc(=O)c2cc(C)ccc2[nH]1 — higher, 0.8

Reference: the supplement of paper PMC5407854, “Inhibitor of ppGalNAc-T3-mediated O-glycosylation blocks cancer cell invasiveness and lowers FGF23 levels” (eLife, 2017)
